# Test results: paper PMC4336329 (PLoS ONE, 2015)
# About 14,000 (4.5%) of roughly 310,000 compounds showed an effect of 50% or more. Effects have a minus sign here. The sample holds strong results, similar compounds and a random draw of the others, so the mix is not that of the screen.
# Biological target: human ether-à-go-go-related gene (hERG) potassium channel (human, UniProt Q12809)
# Experiment: primary screen, population patch clamp on CHO cells stably expressing hERG; higher = less effect of the substance
# 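Further: peak tail current of the secondary pulse compared with the same well before compound.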
# Sequence of human ether-à-go-go-related gene (hERG) potassium channel (Q12809 whole entry, looked up): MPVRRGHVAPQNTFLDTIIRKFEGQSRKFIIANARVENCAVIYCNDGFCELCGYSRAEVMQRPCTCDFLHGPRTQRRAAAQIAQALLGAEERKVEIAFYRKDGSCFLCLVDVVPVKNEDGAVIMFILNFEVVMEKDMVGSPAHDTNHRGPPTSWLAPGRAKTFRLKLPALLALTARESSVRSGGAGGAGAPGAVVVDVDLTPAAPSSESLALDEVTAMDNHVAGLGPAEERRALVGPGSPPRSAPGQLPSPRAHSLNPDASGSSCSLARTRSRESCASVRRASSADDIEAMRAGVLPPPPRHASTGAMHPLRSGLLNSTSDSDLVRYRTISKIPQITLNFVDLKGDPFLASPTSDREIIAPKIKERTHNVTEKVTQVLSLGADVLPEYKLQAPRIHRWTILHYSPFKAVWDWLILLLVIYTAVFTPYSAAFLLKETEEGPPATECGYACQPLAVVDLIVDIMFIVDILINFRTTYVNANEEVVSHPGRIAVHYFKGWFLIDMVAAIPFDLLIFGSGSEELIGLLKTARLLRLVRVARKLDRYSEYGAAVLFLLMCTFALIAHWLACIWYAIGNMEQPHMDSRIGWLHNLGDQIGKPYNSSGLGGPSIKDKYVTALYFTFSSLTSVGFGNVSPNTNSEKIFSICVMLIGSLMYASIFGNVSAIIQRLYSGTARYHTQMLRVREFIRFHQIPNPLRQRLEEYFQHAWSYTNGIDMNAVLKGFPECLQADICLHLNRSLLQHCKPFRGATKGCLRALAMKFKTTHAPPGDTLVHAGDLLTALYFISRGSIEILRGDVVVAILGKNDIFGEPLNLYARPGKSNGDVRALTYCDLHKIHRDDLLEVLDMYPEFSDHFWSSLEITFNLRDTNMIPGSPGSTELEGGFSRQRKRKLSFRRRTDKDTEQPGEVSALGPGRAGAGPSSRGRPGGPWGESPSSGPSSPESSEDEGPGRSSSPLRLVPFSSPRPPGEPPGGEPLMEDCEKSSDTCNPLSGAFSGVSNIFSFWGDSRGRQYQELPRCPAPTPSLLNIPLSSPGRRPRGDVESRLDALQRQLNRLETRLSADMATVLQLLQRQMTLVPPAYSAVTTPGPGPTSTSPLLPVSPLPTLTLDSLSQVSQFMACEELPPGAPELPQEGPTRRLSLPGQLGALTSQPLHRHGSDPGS
row,SMILES,"hERG current change (%, negative = inhibition) at 10uM [%]"
1,Cc1ccc(-c2cc(-c3ccccc3)c(C#N)c(Br)n2)cc1,-4.18
2,COc1ccccc1OCC(=O)N1CCC2(CC1)CC(=O)c1ccccc1O2,-40.2
3,C/C(=N\Nc1ccccc1)c1c(O)n(Cc2ccccc2)c(=O)[nH]c1=O,8.42
4,Cc1ccc(N(CC2=NCCN2)c2cccc(O)c2)cc1.Cl,-58.3
5,COc1ccc(N2CCN(C(=O)CCc3nc(-c4ccc(C)cc4)no3)CC2)cc1,-14.1
6,COc1ccc(-c2cc(-c3ccccc3)no2)cc1,9.77
7,COc1ccc(OCC(=O)Nc2ccccc2OC(F)F)cc1,-22.2
8,COc1ccc(CCC(C)NCc2ccc(Cl)c(Cl)c2)cc1 (stereo not shown),-53.7
9,CCOc1ccccc1NC(=O)N1CCCC(c2nc(-c3ccc(C)o3)no2)C1 (stereo not shown),-52.5
10,CN1C(=O)N(C)C(=O)C(CCc2ccccn2)(CCc2ccccn2)C1=O,3.54
11,C[NH+](C)CCCN1c2ccccc2Sc2ccc(Cl)cc21.[Cl-],-65.3
12,CC1(C)Cc2c(cnn2-c2cccc(F)c2)C(NC(=O)c2csnn2)C1 (stereo not shown),-78.3
13,O=C(c1ccc(Br)o1)N1CCN(c2ccc(F)cc2)CC1,-45.6
14,Cc1cccc(CN2CCN(C(c3ccccc3)c3ccc(Cl)cc3)CC2)c1.Cl (stereo not shown),18.5
15,Cc1ccccc1OCCN1CCCC1,7.01
16,COc1ccc(Cl)cc1NC(=O)C1CCCN(c2ncnc3c2nc2n3CCCCC2)C1 (stereo not shown),-37.6
17,CC(=O)c1cccc(NC(=O)CSc2nc(=O)n(CCN3CCOCC3)c3c2CCC3)c1,-17.6
18,Cc1ccccc1S(=O)(=O)Cc1ccc(C(=O)N2CCN(c3ccc(F)cc3)CC2)o1,-64.3
19,CCOC(=O)/C(C#N)=C1\CCCN1CC(N)=S,2.57
20,O=C(NCCS(=O)(=O)N1CCN(c2ccccc2F)CC1)c1ccc(Br)o1,-6.39
21,Cc1cnc(NC(=O)CCCNC(=O)c2ccc(Cl)cc2)s1,12.8
22,O=C(COc1ccc(Cl)cc1)NCC(=O)N1CCC2(CC1)NCCc1[nH]cnc12,7.16

row,SMILES,"hERG current change (%, negative = inhibition) at 10uM [%]"
1,Cc1ccccc1-n1cc(CNCc2c(C(=O)N(C)C)nc3ccc(Cl)cn23)cn1,-7.4
2,O=C(COc1ccc(Cl)cc1)Nc1ccc(N2CCN(C(=O)c3ccco3)CC2)cc1,-21.1
3,O=C(NCc1nc2ccccc2[nH]1)C1=C[C@@H](c2ccccc2)C[C@@H](OCc2ccc(CO)cc2)O1,-64.9
4,Cc1sc2ncnc(NCC(c3ccco3)N(C)C)c2c1C.O=C(O)C(=O)O (stereo not shown),-33.7
5,C/C(=N\NC(=O)c1nc2ccccn2c1C)c1ccc2c(c1)OCO2,-18.5
6,C[n+]1ccc(/C=N/Nc2nc(Cl)c(C#N)c(Cl)c2Cl)cc1.[Cl-],20.2
7,CC(C)(C)NC(=O)[C@@H]1C[C@@H]2CCCC[C@@H]2CN1C[C@@H](O)[C@H](Cc1ccccc1)NC(=O)[C@H](CC(N)=O)NC(=O)c1ccc2ccccc2n1.CS(=O)(=O)O,-72.1
8,O=C(O)c1ccccc1-n1c2ccccc2c2ccccc21,19
9,O=C(O)COc1ccccc1Cc1ccccc1,5.22
10,CC(C)(C)c1ccc(C(=O)N2CCN(CCNC(=O)C(=O)NCc3ccc(Cl)cc3)CC2)cc1,-41.1
11,O=[N+]([O-])c1ccc(N2CCN(c3ccc(O)cc3)CC2)cn1,-52.8
12,CCOC(=O)C1(Cc2ccccc2C(F)(F)F)CCN(C(=O)c2cc(C)n(C)n2)CC1,-22.6
13,CC(C)(C)[C@H]1C=C(C(=O)O)O[C@@H](OCCCCO)C1,6.41
14,COc1cc2c(cc1OC)CN(C(=O)c1ccc(S(=O)(=O)N3CCCCCC3)cc1)CC2,-27.3
15,Cc1cc(C)c(S(=O)(=O)N(CC(=O)NCc2cccnc2)C2CCCCC2)c(C)c1,-37.4
16,CN(C)/C=N/c1c(C(=O)NCc2ccccc2)nnn1Cc1ccccc1,-12.2
17,O=C(c1cc(-c2ccc(O)cc2)on1)N1CCCc2ccccc21,-29.5
18,CC(=O)c1ccc(Oc2cc(C)nc(-n3nc(C)cc3C)n2)cc1,-59.9
19,O=C(Nc1ccccc1N1CCCC1)c1ccc(N2CCCC2=O)cc1,-22.1
20,CC(C(=O)NC1CCCc2ccccc21)N1CCN(Cc2ccc3c(c2)OCO3)CC1 (stereo not shown),-51.9
21,CC1CCN(C(=O)C(NS(=O)(=O)c2cccc3nsnc23)C(C)C)CC1 (stereo not shown),-5.48
22,CSCc1nnc(NC(=O)c2ccc(S(=O)(=O)N(C)C)cc2)o1,20.7

row,SMILES,"hERG current change (%, negative = inhibition) at 10uM [%]"
1,CCC(c1nnnn1CCOC)N1CCN(C(=O)c2ccco2)CC1.Cl (stereo not shown),9.17
2,O=C(NCCc1ccc(F)cc1)Nc1ccc([N+](=O)[O-])cc1,-12
3,CCCCCC1CC(CC(=O)Nc2ccc([N+](=O)[O-])cc2)C(=O)O1 (stereo not shown),-50
4,COc1ccc(CCNc2cc(C)[nH]c(=O)c2)cc1OC,29.6
5,CCN(CC)CCn1c2c(c(SCC(=O)Nc3ccc4c(c3)OCO4)nc1=O)CCC2,-39.2
6,CC(=O)c1ccc(OCC(O)CN2CCN(CC(O)COc3ccc(C(C)=O)cc3)CC2)cc1 (stereo not shown),-39.4
7,COc1cc(CNc2cc(C)ccc2C)cc(OC)c1OC,-4.46
8,COc1ccc(/C=N/NC(=O)C(=O)N2CCN(c3ccccc3OC)CC2)cc1,-27.6
9,O=C(COC(=O)c1cccnc1)c1ccc(Cl)cc1,4.51
10,Cc1oc(-c2ccc(Cl)cc2)nc1CS(=O)CC(=O)NCc1ccccn1 (stereo not shown),-10.7
11,Cc1cc(C)n2cc(CSc3nnnn3-c3ccccc3C)nc2n1,-58.3
12,C=CCc1cc(Cl)ccc1OCCN1CC(C)OC(C)C1.O=C(O)C(=O)O (stereo not shown),-53.1
13,CCN1CC(CN(C)Cc2nc(-c3ccc(OC)c4ccccc34)oc2C)CC1=O (stereo not shown),-37.2
14,COC(=O)N1C(=O)[C@](c2ccc(Cl)cc2)(C(C)C)N1C(=O)OC,7.07
15,CCOC(=O)N1CCN(c2ccnc3cc(Cl)ccc23)CC1,-66
16,O=C(Nc1ccc(Cl)cc1F)C1CC1c1ccccc1 (stereo not shown),12.6
17,CCOc1ccc(CNC(=O)C(=O)c2cn(CC(=O)N3CCOCC3)c3ccccc23)cc1OC,17.1
18,CCc1cc2c(NCCC(=O)O)nc(C)nc2s1,24.2
19,O=C1CC(N2CCOCC2)=NN1c1ccc([N+](=O)[O-])cc1,-8.54
20,Cc1ccc(-n2c(CSc3nc(C)cc(C)n3)nnc2SCC(=O)NCc2ccco2)cc1,-38.7
21,CN(CC(=O)O/N=C(\N)c1ccc([N+](=O)[O-])cc1)S(=O)(=O)c1ccc2ccccc2c1,-12.6
22,CC1=C[C@H]2OC(=O)[C@@H](C)[C@H]2C[C@@H]2[C@H]1C[C@@H](O)[C@@]2(C)O,6.22

row,SMILES,"hERG current change (%, negative = inhibition) at 10uM [%]"
1,COc1ccccc1C(=O)NC(=O)COC(=O)c1ccc(Cl)cc1[N+](=O)[O-],21.6
2,COc1ccc(CC(=O)NCC2CCCN(Cc3ccc(F)cc3F)C2)cc1 (stereo not shown),-17.5
3,Cc1ccc(C(=O)CSc2nnc(-c3ccco3)n2Cc2ccccc2)cc1,-17.8
4,CCCN1C2=NCCCN2c2ccccc21.Cl,-9.58
5,O=C(NCc1ccccc1CN1CCCC1)c1cccc(S(=O)(=O)N2CCOCC2)c1,-44.5
6,O=C(c1cnc(-c2ccc(Cl)cc2)s1)c1ccc(Cl)cc1Cl,5.71
7,Cc1ccc(S(=O)(=O)Nc2cc(C)c(O)c(Sc3n[nH]c(C)n3)c2)cc1,2.79
8,Cc1ccc(NC(=O)CSc2nnc(C)n2-c2ccccc2)cc1,-3.7
9,CN1CCN(S(=O)(=O)c2cc(C(F)(F)F)ccc2Cl)CC1.Cl,10.4
10,CC1CCN(CC(=O)Nc2ccc(S(=O)(=O)N3C(C)CCCC3C)cc2)CC1 (stereo not shown),3.93
11,O=C(O)CCN(CC(=O)c1ccc(Cl)cc1)S(=O)(=O)c1ccc([N+](=O)[O-])cc1,-13.7
12,Cc1cc(S(=O)(=O)N2CCN=C2c2ccccc2)ccc1F,7.23
13,COc1ccc(S(=O)(=O)N2CCN(CC(O)COc3ccc(C#N)cc3)CC2)cc1OC (stereo not shown),-46.9
14,CC(=Nc1ccccc1N)c1c(O)n(C)c(=O)n(C)c1=O,21
15,CCOC(=O)C1CCN(C(=O)COC(=O)C2CCN(S(=O)(=O)c3ccc(C)c(C)c3)CC2)CC1,-3.24
16,C(#CCN1CCOCC1)COCc1ccccc1.Cl,11.1
17,CC(C)CC(COCc1ccc(Cl)cc1)N1CCN(C(=O)c2ccc(C(F)(F)F)cc2)CCC1=O (stereo not shown),-44.5
18,C=CCc1cccc(/C=N/NC(=O)COc2ccc(-n3cnnn3)cc2)c1O,11.3
19,O=C(CN1CC[n+]2c(-c3ccccc3)csc21)c1ccc(Br)cc1.[Br-],-40.6
20,CCOC(=O)c1nc(C)nc(Sc2n[nH]c(-c3cc(Cl)cc(Cl)c3)n2)c1C,4.12
21,O=C(CN1C(=O)S/C(=C\c2cccc(Cl)c2)C1=O)NCCCn1ccnc1,-51.2
22,C=CCN(C(=O)CCC(=O)Nc1cc(C)on1)C(C(=O)NC1CCCC1)c1ccc(C)cc1 (stereo not shown),0.416
